# Test results from ChEMBL document CHEMBL3433997, “St. Jude Leishmania screening dataset” (2016).
# Biological target: Glucose transporter (Leishmania mexicana) (UniProt O61059)
# Assay: ST_JUDE_LEISH: Cytotoxicity at 2uM final concentration against transgenic Leishmania Mexicana promastigotes LmGT2 that are glucose transport deficient and complemented with the L. Mexicana glucose transporter 2. Activity is measured by DNA content using SYBR green in vitro
# Assay type: functional
row,SMILES,inhibition
1,CC(C)n1cc(CN2CCCC(C(=O)Nc3cccc(-c4cc5ccccc5[nH]4)c3)C2)cn1 (stereo not given),-0.59%
2,Clc1ccc(-c2nc(-c3ccncc3)c[nH]2)cc1Cl,-0.87%
3,CCCc1cc(N2CCC(c3ccccc3)(N3CCCCC3)CC2)nc(Nc2ccc(OC)cc2)n1,6.08%
4,CCc1cn2c3c(cc(C(=O)N[C@@H](Cc4ccccc4)[C@H](O)CNC(C)(C)c4cccc(OC)c4)cc13)N(C)S(=O)(=O)C2,0.96%
5,Cc1ccc(C2(C)CC(C)(C)N(C(=O)COc3ccc4ccccc4c3)c3ccccc32)cc1 (stereo not given),1.03%
6,CCCc1cc(NCC)nc(Nc2ccc(C)cc2)n1,4.06%
7,COc1cc(Cc2cnc(N)nc2N)ccc1OCc1ccc(-c2csnn2)cc1,11.7%
8,CCNc1cc(C(=O)N[C@@H](Cc2ccccc2)[C@H](O)CNC(CC)c2cccc(Cl)c2)cc(N2CCCC2=O)c1 (stereo not given in full),3.68%
9,NC1CCN(c2nc(NCCCc3ccc(O)cc3)nc(NCc3cccc4ccccc34)n2)CC1,2.63%
10,CCCCN(C(=O)c1ccccc1C)c1nnc(-c2ccccc2C)s1,-0.2%
11,Cc1noc(C)c1-c1ccc(C(=C2CCCCCC2)c2ccc(O)cc2)cc1,4.06%
12,CCOc1cc(CC)ccc1C1CCN(CCN2CCC(NC(=O)c3ccc(-c4ccc(C#N)cc4)cc3)CC2)CC1,1.19%
13,COc1ccc(Nc2ncc(Cl)c(Nc3cccnc3C(N)=O)n2)cc1N1CCN(C)CC1,85.9%
14,COc1cc2nc(NCCCO)nc(Nc3ccc(Oc4ccccc4)cc3)c2cc1OC,4.69%
15,Cc1cc(NCCC(=O)NCc2cccc(F)c2)nc(NCCc2ccc(F)cc2)n1,3.7%
16,COc1cccc(O)c1CN1CCC2(CCCN(Cc3ccc(F)cc3)C2)C1 (stereo not given),-0.21%
17,CC(Oc1cc(-n2cnc3ccc(NC(=O)CCN4CCCCC4)cc32)sc1C(N)=O)c1ccccc1Cl (stereo not given),6.83%
18,CN1CCN(CCCN(Cc2cccc(-c3cccc(CNCc4ccc5c(c4)OCO5)c3)c2)C(=O)CCC2CCCC2)CC1,10.4%
19,c1cc(CNCC2CCN(CC3CCCCC3)CC2)cc(-n2ccnc2)c1,0.1%
20,NC1=NC(c2ccccc2)N(c2ccc(Cl)c(Cl)c2)C(N)=N1 (stereo not given),9.84%

row,SMILES,inhibition
1,O=C(Nc1ccc(Cl)c(Cl)c1)N1CCc2ccc(OCCCN3CCCCC3)cc2CC1,20.3%
2,Cc1ccc(NC(=O)c2ccc3ncccc3c2)cc1OC1CCN(Cc2ccc(F)cc2)CC1,5.46%
3,CCc1cn(CCCOC)c2ccc(C(=O)N[C@@H](Cc3ccccc3)[C@H](O)CNCc3cccc(C(F)(F)F)c3)cc12,2.24%
4,O=C(Nc1ccc(Cl)cc1)c1ccc(CN2CCCN(Cc3ccc(F)cc3)CC2)cc1,0.03%
5,COc1ccc2nccc([C@@H](O)CN3CCC(NC(=O)/C=C/c4ccc5cc(C)[nH]c5c4)CC3)c2c1,1.91%
6,COc1ccc(Nc2ccnc3cc(Cl)ccc23)cc1OC,7.28%
7,O=C(NC1CCN(Cc2ccccc2)CC1)c1csc2nc(-c3ccc(Cl)cc3)cn12,2.02%
8,COCCn1c(-c2cccc(Cl)c2)nn(-c2ccc([N+](=O)[O-])cc2Cl)c1=S,7.62%
9,Cc1nc(C(C)Nc2nncc(-c3ccc(Cl)cc3)n2)cs1 (stereo not given),1.17%
10,O=[N+]([O-])c1cc(/C=N/Nc2nc3ccccc3[nH]2)ccc1O,4.27%
11,O=C(Nc1cccc(CN2CCCN(CC3CCCCC3)CC2)c1)c1cc2ccccc2s1,-8.67%
12,CCN1CCC(N(Cc2ccc(-c3ccc(Cl)cc3)cc2)C(=O)Cn2c(CCc3cccc(F)c3F)cc(=O)c3ccccc32)CC1,7.94%
13,CN1CCN(CCCN(Cc2ccc(-c3cccc(CNCc4ccc5c(c4)OCO5)c3)cc2)C(=O)NC2CCCCC2)CC1,0.88%
14,Cc1cc(OCCCN2CCC(NS(=O)(=O)c3cc(Br)c(Cl)s3)CC2)c2ccccc2n1,-0.25%
15,COc1ccc(-c2cn3c(C(=O)Nc4ccccc4Cl)c(-c4ccccc4)c4c3n2CCCC4)cc1,-0.58%
16,O=C(Nc1ccc([N+](=O)[O-])cc1)Nc1cc(C(F)(F)F)ccc1F,3.15%
17,O=c1cc(NCCCNCc2cc(C(F)(F)F)ccc2Cl)[nH]c2ccccc12,-1.57%
18,CN(c1ccccc1C(=O)Nc1cc(Cl)ccc1Oc1ccccc1)S(=O)(=O)c1ccccc1,3.66%
19,Cc1cc(N2C(N)=NC(N)=NC2(C)C)ccc1Cl,-0.97%
20,COc1cc2nc(N3CCC(CNC(=O)c4ccc(-c5cccc(C#N)c5)cc4)CC3)nc(N)c2cc1OC,2.21%
